This note sets out measurements from ChEMBL document CHEMBL3433997, “St. Jude Leishmania screening dataset” (2016).

The target of this test is Solute carrier family 2, facilitated glucose transporter member 1 (Homo sapiens) (UniProt P11166). The test is described as follows: ST_JUDE_LEISH: Cytotoxicity at 2uM final concentration against transgenic Leishmania Mexicana promastigotes LmGLUT1 that are glucose transport deficient and complemented with the human glucose transporter GLUT1. Activity is measured by DNA content using SYBR green in vitro. The test is classed as functional.
Solute carrier family 2, facilitated glucose transporter member 1 (Homo sapiens), sequence (P11166 whole entry): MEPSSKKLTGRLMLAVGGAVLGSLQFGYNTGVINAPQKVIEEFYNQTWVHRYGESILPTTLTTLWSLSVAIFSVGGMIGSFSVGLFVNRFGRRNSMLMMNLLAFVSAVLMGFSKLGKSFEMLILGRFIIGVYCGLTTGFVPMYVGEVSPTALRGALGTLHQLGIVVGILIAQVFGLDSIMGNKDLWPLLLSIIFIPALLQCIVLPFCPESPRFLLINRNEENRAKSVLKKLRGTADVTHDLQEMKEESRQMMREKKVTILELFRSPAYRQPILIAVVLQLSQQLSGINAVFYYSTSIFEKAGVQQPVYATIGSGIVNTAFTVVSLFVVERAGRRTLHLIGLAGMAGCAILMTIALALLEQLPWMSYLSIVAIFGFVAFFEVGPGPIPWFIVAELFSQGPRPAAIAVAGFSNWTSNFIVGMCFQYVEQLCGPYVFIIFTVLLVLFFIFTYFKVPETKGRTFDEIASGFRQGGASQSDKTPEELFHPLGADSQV
For the molecule `CC(CN1CCN(C)CC1)C(=O)Nc1ccc(-c2csc(-c3nc4ccccc4[nH]3)c2)cc1` (stereo not given), the inhibition is 4.03%.

On to `O=C(CCc1c[nH]cn1)Nc1cccc(-c2cccc(-c3nc4cc(C(F)(F)F)ccc4[nH]3)c2)c1`, for which the inhibition is -0.34%.

As for `c1cncc(Oc2ccc(Nc3ccnc4cc(-c5cccc(CNCCN6CCOCC6)c5)ccc34)cc2)c1`, the inhibition worked out at 0.19%.

As to `NC1CCN(Cc2ccc(-c3cccc(-c4nc5cc(F)ccc5[nH]4)c3)cc2)C1` (stereo not given), the inhibition came out at 16.9%.

In the case of `Cc1cc(-c2cccc(CNC3CCN(C)CC3)c2)ccc1S(=O)(=O)NCCc1ccccn1`, the inhibition is 0.29%.

As for `COc1cc2nc(N3CCN(C(=O)c4ccc(N(C(=O)OC(C)(C)C)C(=O)OC(C)(C)C)cc4)CC3)nc(N)c2cc1OC`, the inhibition was -0.43%.

Regarding `CC(C)(C)c1ccc(OCCCON2C(=N)N=C(N)NC2(C)C)c(C(C)(C)C)c1`, the inhibition is 1.15%.

For the molecule `COc1ccccc1NC(=O)Nc1ccc(-c2ccc(-c3nc4cc(C(F)(F)F)ccc4[nH]3)cc2)cc1`, the inhibition turned out to be 9.03%.

For `COc1ccc(-c2cccc(CNC3CCN(C)CC3)c2)cc1S(=O)(=O)NCc1ccccc1`, the inhibition came out at 4.97%.

For `O=C(NCCc1ccc(Cl)c(Cl)c1)[C@@H]1CCCN1C(=O)c1ccc(O)c(-c2ccc(Cl)c(Cl)c2)c1`, the inhibition was -1.56%.

As for `O=C(Nc1ccc(OC2CCN(Cc3ccc(F)cc3)CC2)c(Cl)c1)c1ccsc1`, the inhibition is -1.74%.

In the case of `CCCN(CCC)S(=O)(=O)c1ccc(C(=O)Nc2nc3ccc(-c4cc(=O)[nH]c(Nc5ccccc5Cl)n4)cc3[nH]2)cc1`, the inhibition was found to be 4.09%.

For `COc1ccccc1CCNC(=O)c1cc(Br)cc(N2CCN(c3ccncc3)CC2)c1`, the inhibition amounted to 1.16%.

As to `COc1ccc(-c2ccc(NC(=O)c3cccc(C#N)c3)cc2)cc1CN1CCCC(C(N)=O)C1` (stereo not given), the inhibition was found to be 3.09%.

On to `COc1ccc(N(C)Cc2cnc3nc(N)nc(N)c3n2)cc1`, for which the inhibition was found to be 1.5%.

Regarding `O=C(Nc1ccc(-c2nc3ccccc3[nH]2)cc1)C1CCN(Cc2ccccc2)CC1`, the inhibition is 16.2%.

Consider `Cc1nc(-c2ccc(C(F)(F)F)cn2)sc1C(=O)N1CCc2cc3nccc(N4CCN5CCC[C@H]5C4)c3cc21`, for which the inhibition is 7.49%.

`CCN(CC)CCN(Cc1ccc(-c2ccc(C(F)(F)F)cc2)cc1)C(=O)Cn1nc(-c2ccc(C(F)(F)F)cc2)ccc1=O`: the inhibition came to 1.46%.

Consider `Cc1n[nH]c2cc(Nc3ccnc(Nc4ccc(CN5CCOCC5)cc4)n3)ccc12`, for which the inhibition was 12.7%.

As to `Cc1cccc2nc(-c3ccc(-c4ccc(CNCC(C)C)cc4)cc3)[nH]c12`, the inhibition is 15.3%.

Consider `Cn1cncc1-c1ccc2c(-c3ccsc3)cnc(N)c2c1`, for which the inhibition was determined as 5.58%.

As to `O=C(Nc1cccc(-c2cccc(-c3nc4ccccc4[nH]3)c2)c1)c1csnn1`, the inhibition came to 5.15%.

Consider `O=C(N[C@H]1CCN(CCc2ccc(O[C@H]3CCNC3)c(F)c2)C1)c1ccc(Cl)c(Cl)c1`, for which the inhibition worked out at 8.17%.

On to `Nc1ncc(Cc2ccc3c(ccc4ccccc43)c2)c(N)n1`, for which the inhibition turned out to be 14.2%.

Regarding `O=c1cc(NCC2(CNCc3cn(Cc4ccccc4)c4ccccc34)CCCCC2)[nH]c2ccccc12`, the inhibition amounted to 4.81%.

As to `Cc1cc(NC(=O)[C@H](CC2CCCCC2)Nc2ccc(C#N)c3ccccc23)ccc1F`, the inhibition amounted to 5.97%.

On to `Fc1cccc(COc2ccc(Nc3ncnc4sc(C#C[C@H]5CC[C@H](CN6CCOCC6)N5)cc34)cc2Cl)c1`, for which the inhibition stood at 0.36%.

`CC(C)CC(C)NC(=O)C1Cc2c([nH]c3cc(Cl)ccc23)C2(CCN(CCc3ccccc3)CC2)N1` (stereo not given): the inhibition was 6.97%.

Regarding `COc1ccc2nccc([C@@H](O)CN3CCC(NC(=O)/C=C/c4cc(F)cc(Br)c4)CC3)c2c1`, the inhibition turned out to be 6.91%.

In the case of `CCN(CC)CCNC(=O)c1ccc(NC(=O)c2cc(-c3ccncc3)nc3ccccc23)cc1`, the inhibition is 0.16%.

`Fc1ccc2[nH]c(-c3ccc(-c4ccc(CN5CCC(CCN6CCCCC6)CC5)cc4)cc3)nc2c1`: the inhibition was determined as 7.35%.

Turning to `CCOC(=O)c1c(SCc2cccc(F)c2F)[nH]c2ccccc2c1=O`, the inhibition turned out to be 0.37%.

For `CCCCOC(=O)[C@H](CCC)NC(=O)c1ccc(NS(=O)(=O)c2ccc3nc(N)[nH]c(=O)c3c2)cc1`, the inhibition worked out at 0.2%.

`CCCNC(=O)C1CCN(C(c2ccccc2)c2ccc(Cl)c(Cl)c2)CC1` (stereo not given): the inhibition worked out at 4.42%.

Consider `CC(C)CCNCC(O)Cn1c2ccc(Cl)cc2c2cc(Cl)ccc21` (stereo not given), for which the inhibition is 0.18%.

For the molecule `Cc1cc(N(C)C2CCN(C)C2)nc(Nc2ccc(Cl)cc2)n1` (stereo not given), the inhibition amounted to 7.55%.

As for `CN1CCC(N2CCN(CCOc3cc(NC(=O)/C=C/c4ccccc4Cl)ccc3Br)CC2)CC1`, the inhibition was 0.25%.

`CCCCCCCN1CCC(CCNc2ccnc3ccc(OC)cc23)CC1`: the inhibition turned out to be 0.51%.

For `COc1ccc(CCN(Cc2cccs2)C(=O)c2cc3sccc3n2C)cc1OC`, the inhibition worked out at 0.3%.

Consider `CN1CCC(N(Cc2ccc(-c3ccc(C(F)(F)F)cc3)cc2)C(=O)Cn2c(SCc3cccc(F)c3F)cc(=O)c3c2CCC3)CC1`, for which the inhibition is -1.29%.

One may read the inhibition as the drop in the measured response relative to a control, in per cent.
